From PubChem BioAssay AID493011 (Sanford-Burnham Center for Chemical Genomics, 2011) come the findings set out here.

Among all 330,000 compounds or so, about 1,400 (0.42%) were called active.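 The calls were made as follows: active = at least 40% inhibition at 20 µM here, with at most 30% in a related deaminase screen; inactive = the rest.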 What follows is part of a selection rich in actives, with near analogues and random picks from the rest.

For the test, the target named is DNA dC->dU-editing enzyme APOBEC-3A (Homo sapiens) (UniProt P31941). In words: APOBEC3A ssDNA deaminase inhibitors, primary screen, selectivity assay for APOBEC3G inhibitor project, biochemical, FAM/TAMRA oligo cleavage fluorescence (AID 493011).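 Also: plate controls were A3A with DMSO for no effect and wells lacking A3A enzyme for full effect.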 Particulars: recombinant A3A, FAM/TAMRA ssDNA deamination fluorescence; at 20 µM; hits give high values.
Sequence of DNA dC->dU-editing enzyme APOBEC-3A (Homo sapiens) (P31941 whole entry, looked up): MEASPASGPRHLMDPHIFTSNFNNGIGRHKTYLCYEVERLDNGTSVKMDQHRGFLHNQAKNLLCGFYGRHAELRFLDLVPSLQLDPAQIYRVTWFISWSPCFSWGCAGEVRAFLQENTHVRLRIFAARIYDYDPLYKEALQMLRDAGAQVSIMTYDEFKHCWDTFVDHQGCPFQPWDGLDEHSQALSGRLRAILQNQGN
Consider `COc1ccc(/C=C/C(=O)OCC(=O)NCc2cccs2)cc1OC`, for which the inhibition is 2.47% (inactive).
Next, `CCc1nnc(NC(=O)CCC(=O)N2CCN(c3cc(C)ccc3C)CC2)s1`: -1.97% (inactive).
Next, `CCOc1ccc(C(=O)CCN2CCOCC2)cc1`: -4.07% (inactive); `CCc1ccc(NC2Nc3cc(C)nn3S2)cc1` (stereo not given): -0.183% (inactive); `NS(=O)(=O)c1cc(C(=O)OCC(=O)NNC(=O)c2ccccc2)ccc1Cl`: 76% (active).
The same measure for `CCCCNC(=O)CCn1nc(-c2ccc(Cl)cc2)ccc1=O`: -0.453% (inactive).
Take `O=C(Oc1ccc(-c2nc(-c3ccccn3)no2)cc1)c1ccccc1`: the inhibition was 2.42% (inactive).
Next, `Cc1ccc(NC(=O)COc2ccc(/C=C3/NC(=O)NC3=O)cc2)cc1`: -0.201% (inactive); `Cc1ccc(N/N=C2\COC(C)(C)CC2=O)cc1`: -3.88% (inactive).
The same measure for `Cc1ccc(N(Cc2ccccc2O)C(=O)c2ccccc2F)cc1`: 3.92% (inactive); for `Cc1ccc(/C=C/C(=O)OCC(=O)NCc2ccc(Cl)cc2)o1`: 1.93% (inactive).
Next, `COc1ccc(C(=O)NC2(C(F)(F)F)NC(=O)N(CCCc3ccccc3)C2=O)c(OC)c1OC` (stereo not given): 1.49% (inactive).
For `CCCCNC(=O)CSc1nc2ccc(NC(=O)CSc3nnc(COc4ccccc4C)n3C)cc2s1`, the inhibition was -2.55% (inactive).
The same measure for `CC(CNC(=O)c1ccc(Br)o1)NC(=O)c1ccc(Br)o1` (stereo not given): 2.21% (inactive).
Consider `O=C(NC(CC(=O)N1CCN(c2ccccc2)CC1)c1ccccc1)c1ccccc1Cl` (stereo not given), for which the inhibition is -2.76% (inactive).
With `COc1cc(C(=O)NCC2(c3ccccc3)CCCC2)ccc1OC(C)C`, the inhibition was 5.08% (inactive).
For `CCN(CC)c1ccc(S(=O)(=O)N2CCCCC2)cc1NC(=O)C1=COCCO1`, the inhibition was -3.33% (inactive).
The same measure for `COc1ccccc1-c1noc(CSc2nc(C)cc(=O)[nH]2)n1`: 53.2% (active); for `CC(C)(C)NC(=O)c1ccc(Cn2cc(C(F)(F)F)ccc2=O)cc1`: -2.36% (inactive).
With `COc1ccccc1CCNC(=O)C1CCN(C(=O)/C=C/c2ccccc2)CC1`, the inhibition was 40.4% (active).
`CCN(CC(=O)Nc1cc(Cl)ccc1C)C(=O)Cn1c(=O)cnc2ccccc21`: the inhibition was 10.7% (inactive).
Next, `CCCCCCn1c(SCC(=O)c2ccccc2)nc2c1c(=O)[nH]c(=O)n2C`: -3.65% (inactive).
The same measure for `CCS(=O)(=O)C1=NSC2=NC(=O)/C(=C\c3cc(C)n(-c4cccc(OC)c4)c3C)C(=N)N21`: -3.79% (inactive).
Next, `COc1ccc(CC(=O)N2N=C(C)CC2(O)C(F)(F)F)cc1` (stereo not given): -1.7% (inactive).
Turning to `COc1ccccc1CNC(=O)C1CCN(C(=O)[C@@H]2Cc3ccccc3CN2)CC1`, the inhibition is -2.15% (inactive).
`O=C(CN1C(=O)NC2(CCOc3ccccc32)C1=O)Nc1cccc([N+](=O)[O-])c1` (stereo not given): the inhibition is 6.58% (inactive).
Next, `Cc1ccc(-c2nc(C#N)c(NCCCn3ccnc3)o2)cc1`: 0.374% (inactive); `CC(C)CCOc1ccc(C(=O)C[N+]2(C)CCOCC2)cc1`: 83.1% (active).
The same measure for `CC(C)CNC(=O)C(=O)NCc1ccccc1`: 6.28% (inactive); for `CCCn1nnnc1NCc1ccc(OC)cc1`: -5.24% (inactive).
The same measure for `Cc1cccc(OCC(=O)NCCNC(=O)c2cccnc2)c1`: -1.26% (inactive); for `CCCc1nnc(SCC(=O)Nc2ccc(C(=O)OCC)cc2)o1`: -2.03% (inactive); for `COc1ccccc1NC(=O)COC(=O)c1ccccc1SCC(=O)N1CCCC1`: 1.2% (inactive).
Consider `C=CC1=C(C(=O)O)N2C(=O)[C@@H](NC(=O)/C(=N/OCC(=O)O)c3csc(N)n3)[C@H]2SC1`, for which the inhibition was 57.5% (active).
Consider `CC(=O)Nc1ccc(NC(=O)C2CCCN(S(=O)(=O)c3ccc(Cl)cc3)C2)cc1` (stereo not given), for which the inhibition is 94.5% (active).
Consider `CCCCCCCC[n+]1cccc(C(=O)N2c3c(nc(N)[nH]c3=O)NC(C)C2C)c1` (stereo not given), for which the inhibition is 66.2% (active).
Next, `CCN(C(=O)COc1cccnc1[N+](=O)[O-])C1CCS(=O)(=O)C1` (stereo not given): 0.474% (inactive).
Next, `Cc1cccc(N2CCN(C(=O)COCc3cc(-c4ccc5c(c4)OCO5)on3)CC2)c1C`: -0.313% (inactive); `CCS(=O)(=O)C1=NSC2=NC(=O)/C(=C\c3ccc(OS(=O)(=O)c4ccccc4)cc3)C(=N)N21`: -0.304% (inactive).
The same measure for `COc1cccc(N2CCN(c3ccc4nnc(CCC(=O)N5CCN(C)CC5)n4n3)CC2)c1`: -4.98% (inactive); for `CC(/C=C/c1ccccc1)=N\NC(=O)C1CC1(C)c1ccccc1` (stereo not given): 59.5% (active); for `COc1ccccc1CNC(=O)c1ccc(CS(=O)(=O)c2ccccc2)o1`: 3.87% (inactive).
As for `COCCN1C(=O)c2oc3c(C)cc(C)cc3c(=O)c2C1c1cccc(O)c1` (stereo not given), the inhibition is -3.14% (inactive).
The same measure for `CCC(=O)c1ccc(OCC(O)CN2CC(C)OC(C)C2)cc1` (stereo not given): 0.408% (inactive); for `O=C(COC(=O)c1ccccc1O)NCc1ccco1`: 32.8% (inactive).
Turning to `CN(C)S(=O)(=O)c1ccc(N2CCCC2)c(C(=O)Nc2cccc(F)c2)c1`, the inhibition was -1.6% (inactive).
Next, `COC(=O)C1=C(C)N(Cc2ccccc2)C(=NCCCOC(C)C)N[C@H]1c1ccccc1`: 45.5% (active).
Next, `CCOC(=O)c1ccc(NC(=O)CNC(=O)c2ccco2)cc1`: -2.59% (inactive); `Cc1ccc(CNC(=O)c2ccc(CS(=O)Cc3cccc(Cl)c3)o2)cc1` (stereo not given): -4.67% (inactive); `CN1CCN(c2ccc(S(=O)(=O)N3CCOCC3)cc2NC(=O)CCc2ccccc2)CC1`: 3.6% (inactive).
For `CC(CC(=O)C1C(C)C=CCC1(C)C)NNC(N)=O` (stereo not given), the inhibition is 0.901% (inactive).
The same measure for `CC(C)(C)C1CCC(C(=O)Nc2cccnc2)CC1` (stereo not given): -2.44% (inactive); for `COc1ccc(Cc2nnc(NC(=O)c3ccc(OC)cc3OC)s2)cc1`: 52.7% (active).
The same measure for `CN1C(C(=O)NCC2CC2)CC2Cn3c(nc4ccccc43)C21` (stereo not given): -2.77% (inactive).
The same measure for `Cn1nnnc1NCc1ccc(Cl)c(Cl)c1`: 1.46% (inactive); for `COCCCNC(NC(=O)c1ccc(OC)cc1)C(Cl)(Cl)Cl` (stereo not given): -2.86% (inactive).
`Cc1nnc(CN(C)Cc2cn[nH]c2-c2ccc(-c3ccccc3)cc2)o1`: the inhibition is 1.98% (inactive).
The same measure for `Cc1cc2c(=O)n(CC(=O)NCC(=O)Nc3ccc(C(C)C)cc3)cnc2s1`: -11.2% (inactive); for `C/C=C(/C)C(=O)OC1Cc2c(ccc3ccc(=O)oc23)OC1(C)C` (stereo not given): -4.35% (inactive).
Next, `O=C(c1ccc(CS(=O)(=O)c2ccccc2)o1)N1CCN(c2ccccc2)CC1`: 40% (active).
`CCN(CC)S(=O)(=O)c1ccc(N2CCOCC2)c(NC(=O)C(C)Oc2ccc(F)cc2)c1` (stereo not given): the inhibition is -2.06% (inactive).
Next, `CCN(Cc1cc2cc(C)ccc2[nH]c1=O)S(=O)(=O)c1ccccc1`: -2.49% (inactive); `CCN1C(=O)N[C@@H](CCc2ccccc2)C(C(=O)OC)=C1C`: -3.29% (inactive); `Cc1ccc(CCCOC(=O)C[N+]2(C)CCCC2)cc1`: 29.9% (inactive).
Turning to `O=C1c2oc3ccccc3c(=O)c2C(c2cccc(O)c2)N1c1ccccn1` (stereo not given), the inhibition is 51.3% (active).
Next, `CC(=O)N/C(=N/c1nc(C)cc(C)n1)Nc1ccc(F)cc1F`: -1.6% (inactive); `Cc1ccc(COC(=O)CN2C(=O)NC3(CCCC3)C2=O)cc1`: 2.64% (inactive).
Regarding `Cc1ccc(C(=O)N/N=C/c2cccc3ccccc23)cn1`, the inhibition was -4.44% (inactive).
As for `CC1CCCCC1NC(=O)NC(=O)COC(=O)C1=NN(c2ccccc2)C(=O)CC1` (stereo not given), the inhibition was 1.05% (inactive).
In the case of `Cc1cc(=O)[nH]c(SCc2cccc(F)c2)n1`, the inhibition is -0.614% (inactive).
The same measure for `COCCN1C(=O)N[C@@H](CCc2ccccc2)[C@H](C(C)=O)[C@H]1C`: 0.644% (inactive); for `CN(CCOc1ccc(Br)cc1)CC(=O)Nc1cccc(S(=O)(=O)NC2=NCCC2)c1`: -4.16% (inactive).
Next, `Cc1ccc(NC(=O)CSCC(=O)Nc2sccc2C#N)cc1`: -0.813% (inactive); `O=C(COC(=O)c1cnc(Cl)c(Cl)c1)NCc1ccco1`: 50.6% (active); `COc1cccc(NC(C)=[N+](C)CCNS(=O)(=O)c2ccc(Cl)cc2)c1`: 52.2% (active).
`CN1CCN(S(=O)(=O)c2cccc(C(=O)Nc3sccc3C#N)c2)CC1`: the inhibition is 0.346% (inactive).
The same measure for `COc1cccc([C@H](O)Cn2cc(-c3ccc(CON=C(C)C)cc3)nn2)c1`: 2.45% (inactive); for `CCc1c(C)nc2ncnn2c1N1CCC(C(=O)NCc2ccc3c(c2)OCO3)CC1`: 2.23% (inactive).
Next, `O=C(CN1CCOC1=O)N1CCCC(Nc2ccc(F)c(F)c2)C1` (stereo not given): -3.28% (inactive).
On to `O=C(CN1C(=O)c2cccc3cccc(c23)C1=O)N1CCCCC1`, for which the inhibition is -1.16% (inactive).
The same measure for `CCOc1cc(C)c(S(=O)(=O)NCc2ccccn2)cc1C`: -6.13% (inactive); for `NC(N)=N/N=C/c1ccc(OCc2ccc(Cl)cc2Cl)cc1`: 0.729% (inactive).
The same measure for `CCCc1nc(-c2cc3cc(C)ccc3[nH]c2=O)no1`: 40.2% (active); for `COc1ccc(C)cc1NC(=O)CNCc1cccs1`: -2.55% (inactive).
The same measure for `COc1cccc(NC(=O)CN(C)C(=O)/C=C/c2cn(-c3ccccc3)nc2-c2cccs2)c1`: -4.72% (inactive).
For `COc1ccc(C)cc1NC(=O)CCCN1C(=O)NC(C)(C)C1=O`, the inhibition was 47.3% (active).
In the case of `O=C(COC(=O)/C=C/c1ccc(Br)o1)Nc1cccc(S(=O)(=O)N2CCOCC2)c1`, the inhibition was 16.5% (inactive).
Next, `CC(=O)c1ccc(NC(=S)N(Cc2ccccc2)C(C)C2CC2)cc1` (stereo not given): 0.493% (inactive).
Turning to `CC(Oc1ccc(F)cc1)C(=O)Nc1cc(S(=O)(=O)N2CCOCC2)ccc1N1CCN(C)CC1` (stereo not given), the inhibition was 63.9% (active).
Turning to `O=C(C[n+]1cc(Br)cc2ccccc21)c1ccc(F)cc1`, the inhibition is -1.32% (inactive).
